Assay [1] concerns the target Ubiquitin carboxyl-terminal hydrolase 1 (Homo sapiens) (UniProt O94782). Put plainly: Inhibitors of USP1/UAF1: Pilot qHTS (AID 504865).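 Note: rhodamine fluorescence freed from ubiquitin-rhodamine substrate followed over time; top concentration of the series differs between compounds; % is set by controls: 0 for no effect and ±100 for the full control effect; nearly all actives have a fitted effect of over 35% in size.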 In short, it runs like this: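 1nM USP1/UAF1 + cpd, 15 min RT; start w/ Ub-Rho 150nM final; kinetic FL 480/540 nm, 6 reads q60 s. Buffer 50mM HEPES pH 7.8, 0.5mM EDTA, 1mM TCEP, 0.01% Tween-20, 0.1 mg/ml BSA.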
Background: Quantitative high-throughput screening tests each substance at several concentrations.

Assay [2] concerns the target Luciferin 4-monooxygenase (Photinus pyralis) (UniProt P08659). Put plainly: Biochemical firefly luciferase enzyme assay for NPC (AID 624030).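 Note: purified P. pyralis luciferase at 10 nM with luciferin and ATP substrate; 0% = DMSO and -100% = full luciferase inhibition by PTC124 control; nearly all actives have a fitted effect of over 70% in size.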 An outline of the steps:
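Counter-screen for direct inhibition of the luciferase enzyme by approved-drug library compounds, run at 10 nM enzyme in 50 mM Tris acetate (final). Luminescence was read within 5 min of enzyme-buffer addition and normalized to PTC124 versus DMSO (0%).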

Assay [3] can be described thus: S16 Schwann cell viability assay (CellTiter-Glo assay) (AID 624031).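 Note: cellular ATP luminescence as a viability measure; plate controls were DMSO-treated cells for no effect and cell-free wells for full effect; nearly all actives have a fitted effect of over 70% in size.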 An outline of the steps:
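CellTiter-Glo ATP luminescence counter-screen in untransfected S16 rat Schwann cells, 24h compound exposure at 37 degree Celsius after overnight seeding (500-750 cells/well); response scaled between cell-free wells and DMSO (0% activity), curves classed by r2 and magnitude.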

Assay [4] can be described thus: S16 Schwann cell PMP22 intronic element firefly luciferase assay (AID 624032). Note: nearly all actives have a fitted effect of over 30% in size. Note: potency is the fitted concentration of half-maximal effect. An outline of the steps: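 Rat S16 Schwann cells stably carrying a PMP22 intronic element-driven Fluc reporter were seeded overnight, then exposed to compounds for 24 h at 37 °C. Luminescence was normalized to PTC124 (positive control) and DMSO (0% activity).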
The nature of assay [5]: S16 Schwann cell PMP22 intronic element beta-lactamase assay (AID 624044; calls by dose curve;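 note: 0% = DMSO and -100% = potassium clavulanate positive control; nearly all actives have a fitted effect of over 15% in size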). The settings on record: S16 rat Schwann cells, PMP22 element beta-lactamase FRET, 24 h; ratio activity, negative = inhibition: at 38.3 µM (top of the series). An outline of the steps: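 Beta-lactamase reporter under a PMP22 intronic regulatory element in stable S16 rat Schwann cells; 24 h compound exposure. 460 nm blue signal normalized between DMSO (0%) and potassium clavulanate, with 535 nm FRET tracking viability; curves classed by r2 and response.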

In another assay the test system is DIV14. Put plainly: qHTS profiling for inhibitors of Plasmodium falciparum proliferation (AID 504749).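 For activity, negative = inhibition: 0% = DMSO vehicle and full inhibition = artemisinin control.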 Note: nearly all actives have a fitted effect of over 60% in size. Note: potency is the fitted concentration of half-maximal effect. The settings on record: P. falciparum in erythrocytes, SYBR Green DNA, 72 h; series mostly up to 28.7 µM. In short, it runs like this: (§1)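 Fluorescence of SYBR Green-bound parasite DNA, read at 485/535 nm, served as the growth measure. Infected erythrocytes were cultured with compound 72 h; artemisinin (0.29 uM) and DMSO wells defined the normalization range.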

A further assay relates to DIV17. Described as above. The conditions noted are these: P. falciparum in erythrocytes, SYBR Green DNA, 72 h; series mostly up to 28.7 µM. An outline of the steps: as §1
In assay [6] the target is Cytochrome P450 3A4 (Homo sapiens) (UniProt P08684). Briefly: qHTS Assay for Inhibitors and Substrates of Cytochrome P450 3A4 (AID 884). Note: % is set by controls: 0 for no effect and ±100 for the full control effect; nearly all actives have a fitted effect of over 50% in size. An outline of the steps: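 Luminescent readout of luciferin produced by CYP3A4 (20 nM) dealkylation of Luciferin-PPXE, 25 uM (its KM). NADPH-driven reaction ran 60 min at RT after 10 min compound preincubation; data scaled to 57 uM ketoconazole as 100% inhibition.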

Assay [7] is described as follows: Confirmation and Secondary Assay for Modulators of Hemoglobin Beta Chain Splicing at IVS2 654 locus (AID 910).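 Note: per-well total GFP intensity by laser scanning cytometry after 2-day treatment; % of control where 0% means no effect.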 An outline of the steps: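 HeLa cells stably carrying EGFP interrupted by mutant beta-globin IVS2-654 intron (CMV-driven) were treated with compound for 2 days at 37C; corrected splicing was scored as total peak GFP intensity per well (488 nm excitation, 500-520 nm emission).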

Assay [8] can be described thus: Confirmation and Secondary Assay for Modulators of Hemoglobin Beta Chain Splicing at IVS2 705 locus (AID 930).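 Note: HeLa cells stably expressing the EGFP-705 splicing reporter; % of control where 0% means no effect.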 In short, it runs like this: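 Restored EGFP fluorescence after 2-day compound exposure reports splicing correction in IVS2-705 EGFP reporter HeLa cells; positive control was 500 nM splice-blocking PNA oligo. Signal measured as well total peak GFP intensity (488 nm excitation).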

Each structure is given as a SMILES string. Results filed as inconclusive are left out. Active and inactive are the calls of the source. Unless noted, calls come from the whole dose curve; as a rule, active = well fitted curve in the direction sought with a large enough effect; inconclusive = small, poorly fitted or top-dose-only effect, or another doubt; inactive = no such curve, though single readings can be large; an effect the other way counts as inactive or inconclusive.

Chain of Ubiquitin carboxyl-terminal hydrolase 1 (Homo sapiens) (O94782 whole entry, looked up): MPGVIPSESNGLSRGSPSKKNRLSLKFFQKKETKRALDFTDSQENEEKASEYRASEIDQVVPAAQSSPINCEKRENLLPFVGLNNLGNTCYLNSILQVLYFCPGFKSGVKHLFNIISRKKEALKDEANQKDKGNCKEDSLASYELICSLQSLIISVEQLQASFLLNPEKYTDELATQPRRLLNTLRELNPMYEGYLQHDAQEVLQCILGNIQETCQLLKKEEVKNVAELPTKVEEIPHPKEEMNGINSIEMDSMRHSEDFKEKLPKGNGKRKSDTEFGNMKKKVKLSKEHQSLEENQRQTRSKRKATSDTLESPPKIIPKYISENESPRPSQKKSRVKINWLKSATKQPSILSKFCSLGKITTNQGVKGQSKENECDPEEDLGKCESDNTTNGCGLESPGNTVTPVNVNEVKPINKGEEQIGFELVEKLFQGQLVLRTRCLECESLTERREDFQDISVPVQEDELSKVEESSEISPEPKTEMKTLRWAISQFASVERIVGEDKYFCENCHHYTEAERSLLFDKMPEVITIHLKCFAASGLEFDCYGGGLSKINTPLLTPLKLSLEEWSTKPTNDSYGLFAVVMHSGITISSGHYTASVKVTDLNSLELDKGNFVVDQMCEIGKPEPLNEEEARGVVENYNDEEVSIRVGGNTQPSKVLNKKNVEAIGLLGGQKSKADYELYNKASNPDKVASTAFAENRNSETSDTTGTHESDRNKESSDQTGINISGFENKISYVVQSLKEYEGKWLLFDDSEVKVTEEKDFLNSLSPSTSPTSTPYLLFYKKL
Chain of Cytochrome P450 3A4 (Homo sapiens) (P08684 whole entry, looked up): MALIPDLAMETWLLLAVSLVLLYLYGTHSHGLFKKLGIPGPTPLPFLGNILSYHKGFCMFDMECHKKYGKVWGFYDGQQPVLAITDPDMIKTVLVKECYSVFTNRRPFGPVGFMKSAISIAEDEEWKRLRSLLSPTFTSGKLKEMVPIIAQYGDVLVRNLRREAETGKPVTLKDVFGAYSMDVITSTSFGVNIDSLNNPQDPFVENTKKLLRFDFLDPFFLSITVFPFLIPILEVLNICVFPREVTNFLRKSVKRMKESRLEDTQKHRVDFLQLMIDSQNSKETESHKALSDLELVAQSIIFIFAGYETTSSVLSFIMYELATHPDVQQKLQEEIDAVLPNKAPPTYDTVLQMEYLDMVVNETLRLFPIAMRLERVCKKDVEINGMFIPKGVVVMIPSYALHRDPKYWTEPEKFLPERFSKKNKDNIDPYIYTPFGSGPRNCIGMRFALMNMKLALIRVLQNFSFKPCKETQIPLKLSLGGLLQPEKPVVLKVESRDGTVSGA
Chain of Luciferin 4-monooxygenase (Photinus pyralis) (P08659 whole entry, looked up): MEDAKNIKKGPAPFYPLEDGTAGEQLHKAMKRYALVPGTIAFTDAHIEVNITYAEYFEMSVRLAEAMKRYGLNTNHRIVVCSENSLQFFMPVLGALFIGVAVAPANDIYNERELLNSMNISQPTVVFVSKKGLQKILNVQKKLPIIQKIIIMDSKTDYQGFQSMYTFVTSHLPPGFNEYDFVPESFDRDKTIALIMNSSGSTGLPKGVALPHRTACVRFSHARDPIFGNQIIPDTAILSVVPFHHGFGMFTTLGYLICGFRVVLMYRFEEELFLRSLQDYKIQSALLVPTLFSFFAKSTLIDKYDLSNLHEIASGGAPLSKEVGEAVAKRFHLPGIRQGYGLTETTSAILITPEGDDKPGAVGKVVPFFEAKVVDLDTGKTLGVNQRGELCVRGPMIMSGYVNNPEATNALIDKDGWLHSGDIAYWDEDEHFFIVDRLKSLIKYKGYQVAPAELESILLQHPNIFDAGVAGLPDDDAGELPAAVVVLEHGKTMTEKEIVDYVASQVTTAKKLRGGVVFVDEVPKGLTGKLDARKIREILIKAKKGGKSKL

With `C[C@]12CC[C@@H]3c4ccc(O)cc4CC[C@H]3[C@@H]1C[C@H](O)C2O` (some centres not stated), the Potency entry (in [1]; in assay [2]; in assay [3]; in [4]; in [5]; in the assay on DIV14) was “inactive” in each case. Besides, the Potency result in the assay on DIV17 was “inactive”.

As to `OCC1O[C@H](O[C@H]2C(O)C(O)C(O)O[C@@H]2CO)C(O)C(O)C1O` (some centres not stated), the Potency entry in assay [6], in [7], in assay [8], in assay [1], in assay [3] and in assay [4] was “inactive” throughout. In addition, the Potency entry in the assay with DIV14 and in the assay on DIV17 was “inactive” each time.

`CC1(C)SC2C(NC(=O)C(C(=O)O)c3ccccc3)C(=O)N2C1C(=O)O` (configuration not stated): the Potency entry in [6], in assay [7], in assay [8], in assay [1], in assay [2] and in assay [3] was “inactive” each time. In addition, the Potency entry (in [4]; in assay [5]; with DIV14; with DIV17) was “inactive” throughout.

Turning to `CC(=O)OCC(=O)[C@@]1(O)CCC2C3C[C@H](C)C4=CC(=O)C=CC4(C)C3C(O)CC21C` (some centres not stated), the Potency entry (in assay [1]; in [2]; in [3]; in assay [4]; in assay [5]; in the assay on DIV17) was “inactive” throughout.

On to `O=C(OC[C@@H]1O[C@@](O)(COC(=O)c2cccnc2)[C@H](OC(=O)c2cccnc2)[C@H]1OC(=O)c1cccnc1)c1cccnc1`, for which the Potency result (in assay [1]; in assay [2]; in [3]; in assay [5]; in the assay with DIV14; in the assay with DIV17) was “inactive” throughout. Also, in assay [4], the Potency is 2560 nM (active).

As to `CC(=O)N[C@H]1[C@H](O[C@@H]2c3ccc(c(Cl)c3)Oc3cc4cc(c3O[C@@H]3O[C@H](CO)[C@@H](O)[C@H](O)C3C)Oc3ccc(cc3Cl)C[C@H]3NC(=O)[C@@H](N)c5ccc(O)c(c5)Oc5cc(O)cc(c5)[C@H](NC3=O)C(=O)N[C@H]4C(=O)N[C@H]3C(=O)N[C@@H]2C(=O)N[C@@H](C(=O)O)c2cc(O)cc(O[C@H]4O[C@H](CO)[C@@H](O)C(O)[C@@H]4O)c2-c2cc3ccc2O)O[C@H](CO)[C@@H](O)[C@@H]1O` (some centres not stated), the Potency result (in assay [3]; in assay [4]; in [5]; with DIV14; in the assay on DIV17) was “inactive” in each case.

As to `NC(=O)NC(CCC(=O)O)C(=O)O` (configuration not stated), the Potency entry (in assay [1]; in assay [2]; in [3]; in assay [4]; in [5]; in the assay with DIV14) was “inactive” throughout. Also, the Potency entry with DIV17 is “inactive”.

`Cc1ccccc1N1C(=O)c2cc(N)ccc2N/C1=C\F`: the Potency entry in assay [1], in assay [2] and in assay [4] was “inactive” each time.

With `COc1cc2c(cc1O)CCN[C@@]21CS[C@H]2c3c(OC(C)=O)c(C)c4c(c3C(COC1=O)N1C2C2c3c(cc(C)c(OC)c3O)CC([C@@H]1O)N2C)OCO4` (some centres not stated), the Potency result in assay [2], in [3] and in [4] was “inactive” each time. Further, the Potency in the assay with DIV14 was 0.4 nM (active).

Take `CC1(Cn2ccnn2)[C@H](C(=O)O)N2C(=O)C[C@H]2S1(=O)=O` (some centres not stated): the Potency entry (in [1]; in assay [3]; in [4]; with DIV14; in the assay with DIV17) was “inactive” each time.

For the compound `OCCOC[C@H]1O[C@H](OCCO)[C@H](OCCO)[C@@H](OCCO)[C@@H]1OCCO` (tested in a mixture with another compound), the Potency result (in [1]; in assay [2]; in assay [3]; in assay [4]; in the assay with DIV14; with DIV17) was “inactive” throughout.

With `COc1cccc(OC)c1C(=O)NC1C(=O)N2C1SC(C)(C)C2C(=O)O` (configuration not stated), the Potency entry (in assay [6]; in [7]; in assay [8]; in [3]; in assay [5]; in the assay with DIV14) was “inactive” in each case. Further, the Potency entry in the assay with DIV17 was “inactive”.

For the compound `C=C[C@H]1CN2CCC1C[C@H]2[C@H](O)c1ccnc2ccc(OC)cc12` (some centres not stated), the Potency entry in assay [2], in [3] and in assay [4] was “inactive” throughout. In addition, the ratio activity, negative = inhibition in assay [5] is -10.4% (active). The Potency with DIV14 and with DIV17 was 757 nM (active) in each case.

With `NC[C@@H]1O[C@H](OC2[C@@H](CO)O[C@@H](OC3[C@H](O)[C@H](N)C[C@H](N)[C@H]3OC3O[C@H](CO)[C@@H](O)[C@H](O)[C@@H]3N)[C@H]2O)C(N)[C@H](O)[C@@H]1O` (some centres not stated), the Potency entry (in [2]; in assay [3]; in assay [4]; in [5]; with DIV14; in the assay with DIV17) was “inactive” each time.

In the case of `CCCCCCCCCCCC(=O)OCC(O)C1OCC(O)C1O` (configuration not stated), the Potency entry (in assay [2]; in assay [3]; in assay [4]; in the assay on DIV14; in the assay on DIV17) was “inactive” in each case.

Values taken from PubChem BioAssay (NCATS).
